A selection: hits, their analogues and other compounds. The true share with any hit is near 8%.
MCF10A rerep: A quantitative high throughput screen for small molecules that induce DNA re-replication in MCF 10a normal breast cells | MCF 10A DNA re-replication, Hoechst nuclear intensity, 48 h | Potency, µM (series often up to 46.1 µM), for inactives: at the highest dose activity, positive = re-replication, most hits filed as activators | actives 2.9% (n = 350,000); also: % of control where 0% means no effect; nearly all actives have a fitted effect of over 50% in size
HT1080 IDH1KD tx: qHTS for induction of synthetic lethality in tumor cells producing 2HG: qHTS for the HT-1080-IDH1KD cell line. actives 2% (n = 360,000). HT-1080 IDH1 knockdown viability, ATP luminescence, 48 h. AID 686971, 2013. Potency, µM (highest dose often 46.1 µM), inactives show at the highest dose activity, negative = toxicity, hits mostly cytotoxic;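 also: 0% = DMSO wells and -100% = cell-free medium wells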
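Assay cells: HT-1080 with IDH1 knockdown, 750 per well, RPMI/5% FBS. Exposure: 48 h at 37 °C following 2 h pre-incubation. Read: CellTiter-Glo luminescence; fitted concentration-response, curve class assigned.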
KB-V1 cytotox: qHTS assay for MDR1-selective chemotherapeutics: Primary screen using the drug-selected MDR subline cells KB-V1 | AID 1347076, 2019 | KB-V1 MDR cells viability, CellTiter-Glo, 72 h | Potency, µM (doses to about 46.1 µM), usual class: cytotoxic | actives 3.4% (n = 400,000); also: % is scaled to controls: 0 for no effect and ±100 for the full control effect; nearly all actives have a fitted effect of over 60% in size
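Luminescent ATP read-out (CellTiter-Glo, 10 min) measures survival of drug-selected KB-V1 MDR cells after 72 h, 37 degrees C compound exposure. Medium: phenol-red-free DMEM, 10% FBS. Values from fitted concentration-response curves.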
HT1080-NT tox: qHTS for induction of synthetic lethality in tumor cells producing 2HG: qHTS for the HT-1080-NT fibrosarcoma cell line; Potency, µM (series often up to 46.1 µM), without a hit: top-dose activity, negative = less viability, actives largely listed as cytotoxic; AID 686970, 2013; actives 1.6% (n = 360,000); HT-1080-NT fibrosarcoma viability, CellTiter-Glo ATP luminescence, 48 h;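 also: NT is the 2HG producing partner of a matched IDH1 knockdown line; 0% = DMSO-treated cells and -100% = media-only wells without cells; nearly all actives have a fitted effect of over 55% in size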
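Compounds were tested in concentration-response format on HT-1080-NT cells for 48 hours at 37 degrees C. Cell viability came from CellTiter-Glo luminescence; curves were classified by r2, response magnitude and activity.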
SW480 rerep: A quantitative high throughput screen for small molecules that induce DNA re-replication in SW480 colon adenocarcinoma cells; AID 624297, 2012; SW480 DNA re-replication, Hoechst DNA content imaging, 48 h; Potency, µM (top dose mostly 46.1 µM), for the others: at the top dose re-replication activation, actives largely listed as activators; actives 1.8% (n = 340,000); also: % of control where 0% means no effect; nearly all actives have a fitted effect of over 55% in size
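250 cells/well; 23 nL cpd via pin tool; 48 hr, 37 C, 5% CO2; Hoechst 40 min; imager read of total nuclear intensity, ex 405/em 500-530 nm.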
KB-3-1 cytotox: qHTS assay for MDR1-selective chemotherapeutics: Primary screen using the parental adenocarcinoma cell KB-3-1. Potency, µM (highest dose often 46.1 µM), actives largely listed as cytotoxic. actives 1.4% (n = 400,000). KB-3-1 viability, CellTiter-Glo ATP luminescence, 72 h; also: % is scaled to controls: 0 for no effect and ±100 for the full control effect; nearly all actives have a fitted effect of over 60% in size
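KB-3-1 cells, DMEM (no phenol red) + 10% FBS; compound by pin transfer, 72 h, 37 °C. Readout: CellTiter-Glo luminescence after 10 min. Data normalized, curve-fitted.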
* = called active by the depositor; i = inactive; ? = inconclusive; / = no result given; [ ] = another dose, or the depositor's remark. Calls follow the shape of the dose curve; as a rule, active = well fitted curve in the direction sought with a large enough effect; inconclusive = small, poorly fitted or top-dose-only effect, or another doubt; inactive = no such curve, though single readings can be large; an effect the other way counts as inactive or inconclusive. Potency is read from the fitted curve at half-maximal effect.

SMILES	MCF10A rerep	HT1080 IDH1KD tx	KB-V1 cytotox	HT1080-NT tox	SW480 rerep	KB-3-1 cytotox
COc1ccc(-c2nc(C)c(CCNC(=O)c3c(F)cccc3F)s2)cc1	/	/	?	/	/	i
COc1ccc(OCCSc2nc(-c3ccccc3)cc(=O)[nH]2)cc1	?	7%	?	2%	-3%	i
O=C(c1cc2nc(-c3ccccc3)cc(-c3ccccc3)n2n1)N1CCN(C(=O)c2ccco2)CC1	?	-26%	21µM*	-29%	-4%	?
O=C(O)Cn1cc(C(=S)N2CCCCC2)c2ccccc21	0.58µM*	4%	i	-1%	-12%	i
COC(=O)N/N=C/c1cn(CCCOc2ccccc2)c2ccccc12	?	?	23µM*	-21%	?	?
COc1cc(/C=N/N2CCOCC2)ccc1OCc1ccc(Cl)cc1	29%	-2%	i	1%	1%	i
Cc1ccccc1NS(=O)(=O)c1ccc(C(=O)NNC(=O)c2ccccc2O)cc1	5%	?	i	-14%	15µM*	?
CCCCCCC(=O)N(O)C1CC(=O)N(c2ccc(F)cc2)C1=O (stereo not drawn)	?	?	i	16µM*	26%	i
COC(=O)c1c(NC(NC(=O)CC(C)C)C(Cl)(Cl)Cl)sc2c1CCC2 (stereo not drawn)	0%	-14%	18µM*	1%	?	i
COc1ccc(NC(=O)Cc2csc(COc3cccc(C)c3)n2)c(OC)c1	/	/	i	/	/	i
Cc1ccc(-c2nc3nc(C)cc(Nc4ccccc4O)n3n2)cc1	/	/	?	/	/	i
COC(=O)c1ccc2nc(-c3ccco3)c(Cc3ccc(OC)cc3C)n2c1	/	16µM*	i	?	/	i
Fc1cccc(CSc2ccc3nnc(-c4cccnc4)n3n2)c1	0%	-3%	?	-1%	-7%	i
Cc1ccc(NC(=O)Cn2cc(S(=O)(=O)NC(C)C)c(S(=O)(=O)NC(C)C)c2)cc1Cl	/	/	i	/	/	?
C#CCN(C[C@@H]1[C@@H](OC(=O)Nc2cccs2)[C@@H](OC(=O)Nc2cccs2)Cn2c(=O)ccc(=O)n21)S(=O)(=O)c1ccc(C)cc1	/	16µM*	i	18µM*	/	?
O=S(=O)(Nc1ccc(-c2nnc(SCc3ccc(Cl)cc3)o2)cc1)c1ccccc1	21µM*	-1%	i	0%	7%	i
COc1ccccc1/C=C/C(=O)c1c2c(c(C)[nH]c1=O)CCCC2	?	?	?	4.5µM*	?	i
Cc1nn(Cc2cccc(C(=O)NC34CC5CC(CC(C5)C3)C4)c2)c(C)c1Br	9.2µM*	?	?	?	7%	i
O=C(Cn1ncc(Cl)c(Cl)c1=O)c1ccc(Cl)cc1	9.2µM*	?	?	15µM*	?	?
COC(=O)C1=C(c2ccccc2)c2ccccc2S(=O)(=O)N1CC(=O)Nc1ccc(OC)cc1OC	/	/	i	/	/	i
CCCCCCNC(=O)c1cn(CC)c2cc(N3CCN(C)CC3)c(F)cc2c1=O	?	?	i	16µM*	?	i
Cc1noc(C)c1S(=O)(=O)N(CC(=O)NCCc1ccccc1)c1ccc(C(C)C)cc1	-1%	7%	i	4%	-33%	i
CCOC(=O)c1c(-c2ccc(OC)cc2)csc1NC(=O)CNCc1ccco1	?	5%	10µM*	4%	-2%	i
Cc1cccc(C)c1NC(=O)Cn1c(=O)n(Cc2ccccc2)c(=O)c2c(C)c(C(=O)N(C)C)sc21	/	/	i	/	/	i
S=C(Nc1ccccc1)N1CCN(C/C=C/c2ccccc2)CC1	1%	-10%	i	-2%	-10%	i
SMILES	MCF10A rerep	HT1080 IDH1KD tx	KB-V1 cytotox	HT1080-NT tox	SW480 rerep	KB-3-1 cytotox
O=C(COCc1cc(-c2ccc(F)cc2)on1)Nc1cc(Cl)ccc1O	/	/	i	/	/	i
CCc1ccc2oc(C(=O)Nc3cccc(C(F)(F)F)c3)cc(=O)c2c1	/	/	i	/	/	i
O=C(COC(=O)c1cccc(-n2cnnn2)c1)c1ccc(F)c(F)c1	/	7%	i	5%	/	i
COc1ccc(C(=O)c2ccccc2CN2C(=O)c3ccccc3C2=O)cc1	1%	5%	16µM*	-1%	2%	i
COc1ccc(NC(=O)c2cccnc2)c([N+](=O)[O-])c1	?	?	?	?	16µM*	16µM*
COc1ccc2nc(NC(C)=O)sc2c1	16%	4%	i	2%	-4%	i
Cc1cccc(-n2cnc(C(=O)NNC(=S)Nc3ccc(Cl)cc3)c2)n1	15%	-23%	i	-22%	?	13µM*
CCCCSc1nc(C)cc(SCC(=O)N/N=C/c2cccc(OC)c2O)n1	4%	?	i	?	14%	?
COc1cccc(NC(=O)C2C3CCC4C(CCC32)C4(Cl)Cl)c1 (stereo not drawn)	4%	-11%	12µM*	3%	-116%	i
CC(C)c1ccc(N=C2N=C(N)c3ccccc32)cc1	?	?	?	18µM*	-64%	?
CCC(C)Sc1cccc(-c2nc3ccc(Cl)cn3c2NCc2ccccc2)c1 (stereo not drawn)	?	?	?	?	27%	i
COc1cc(C(=O)Nc2ccc3ccccc3c2)cc(OC)c1OC	2.6µM*	0.58µM*	?	1.3µM*	1.3µM*	?
O=C(OCCN1CCCCC1)c1ccccc1Cl	-1%	1%	i	-1%	1%	i
C(=Cc1c[nH]c2ccccc12)c1ccc2ccccc2n1	0.92µM*	23µM*	i	16µM*	?	i
COc1cc2oc3ccc(C#Cc4ccc(N)cc4)cc3c(=O)c2cc1OC	23µM*	-7%	i	-18%	0%	i
